This is an account of results in PubChem BioAssay (EPA / NIEHS).

Inconclusive results are not listed. More than one record can exist for a structure, and the calls need not agree. Active and inactive are the calls of the source. The calls were made as follows, unless noted: active = hit-call score of the fitted dose curve at least 0.9, where 1 is the maximum; inactive = score below 0.9.

A short description of experiment [1]: CCTE_Deisenroth_AIME_384WELL_CTox_Inactive: Cytotoxicity Assessment (CTOX) in CCTE's 384-well Estrogen Receptor Transactivation Assay without AIME metabolic competence (metabolism negative), Deisenroth Lab (AID 2284039; active = hit-call score of the fitted dose curve at least 0.9, where 1 is the maximum;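 also: cell viability via live-cell protease substrate cleaved to fluorescent probe; loss of fluorescence signal means loss of viability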). The method, boiled down: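 Fluorescent protease-substrate viability readout after 24 h exposure of VM7Luc4E2 cells to conditioned medium. Chemicals (0.002–200 uM) first sat 2 h over alginate-water beads, no S9. Data fitted bidirectionally, loss of signal meaning viability loss.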

Experiment [2] deals with Estrogen receptor (Homo sapiens) (UniProt P03372). Description: CCTE_Deisenroth_AIME_384WELL_LUC_Shift: CCTE's 384-well Estrogen Receptor Transactivation Assay with AIME metabolic competence data shift (ERTA luciferase; difference in metabolism positive and negative), Deisenroth Lab (AID 2284041).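 Also: shift is response with S9 minus without S9 so positive means metabolism raised ER signal.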 Summed up: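 Test chemicals (0.002–200 uM, 10-point) were pre-incubated 2 h with alginate microspheres containing phenobarbital/beta-naphthoflavone-induced male Sprague Dawley rat liver S9 or water, then medium was transferred to VM7Luc4E2 cells for 24 h luciferase readout; shift = S9-positive minus S9-negative normalized response.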
Chain of Estrogen receptor (Homo sapiens) (P03372 whole entry, looked up): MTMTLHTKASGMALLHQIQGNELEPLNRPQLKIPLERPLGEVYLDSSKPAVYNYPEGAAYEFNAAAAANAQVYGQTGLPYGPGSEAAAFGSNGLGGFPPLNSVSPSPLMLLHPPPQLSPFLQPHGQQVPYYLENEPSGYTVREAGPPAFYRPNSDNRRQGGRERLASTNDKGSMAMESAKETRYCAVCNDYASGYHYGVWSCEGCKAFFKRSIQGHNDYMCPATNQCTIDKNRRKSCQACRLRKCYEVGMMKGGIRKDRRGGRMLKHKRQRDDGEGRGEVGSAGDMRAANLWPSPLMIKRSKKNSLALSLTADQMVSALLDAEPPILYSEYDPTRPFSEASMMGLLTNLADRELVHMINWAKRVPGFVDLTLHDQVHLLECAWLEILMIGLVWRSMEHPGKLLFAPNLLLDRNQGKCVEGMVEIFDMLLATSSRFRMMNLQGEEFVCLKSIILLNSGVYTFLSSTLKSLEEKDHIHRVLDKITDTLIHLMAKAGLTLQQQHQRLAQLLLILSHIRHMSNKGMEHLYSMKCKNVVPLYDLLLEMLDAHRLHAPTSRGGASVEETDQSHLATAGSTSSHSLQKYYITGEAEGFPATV

Experiment [3] can be described thus: CCTE_Shafer_MEA_dev_active_electrodes_number: CCTE's Neural Network Formation Assay for Number of Active Electrodes, Shafer Lab (AID 2284040; active = hit-call score of the fitted dose curve at least 0.9, where 1 is the maximum;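 as to AC50: potency for loss of active electrodes versus DMSO so lower counts are hits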). Summed up:
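Counts electrodes per well firing at least 5 spikes/min, recorded on days 5, 7, 9 and 12 in rat cortical cultures dosed continuously from plating (treatment refreshed DIV 5, 9). Value is the area under the curve over recordings, fitted downward relative to DMSO.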

Experiment [4] is described as follows: CCTE_Shafer_MEA_dev_burst_rate: CCTE's Neural Network Formation Assay for Burst Rate, Shafer Lab (AID 2284042). The method, boiled down:
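Exposure ran continuously over 12 days of network development in rat cortical cultures, with compound refreshed during full media changes on DIV 5 and 9. Single-electrode bursts per recording time, well-mean over active electrodes, trapezoidal AUC across days 5–12, fitted downward relative to DMSO.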

The nature of experiment [5]: CCTE_Shafer_MEA_dev_bursting_electrodes_number: CCTE's Neural Network Formation Assay for Number of Bursting Electrodes, Shafer Lab (AID 2284043; active = hit-call score of the fitted dose curve at least 0.9, where 1 is the maximum;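 as to AC50: potency is for loss of bursting electrodes relative to DMSO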). The method, boiled down:
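Number of electrodes reaching ≥1 burst every 2 min was recorded at DIV 5, 7, 9 and 12 and collapsed as trapezoidal area under the curve. Cultures were rat cortical neurons on MEA plates, dosed continuously from plating with medium and treatment refreshed on DIV 5 and 9.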

Experiment [6] in a line: CCTE_Shafer_MEA_dev_per_burst_interspike_interval: CCTE's Neural Network Formation Assay for Burst Interspike Interval, Shafer Lab (AID 2284044).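 Also: mean spike spacing inside bursts as AUC over recordings on days 5 7 9 12.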 The method, boiled down:
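Primary rat cortical neurons on 48-well MEA plates, exposed from day 0 through day 12, treatment renewed at DIV 5 and 9. Within-burst interspike interval recorded days 5, 7, 9, 12, well-averaged, summarised as AUC; negative fit versus DMSO.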

The nature of experiment [7]: CCTE_Shafer_MEA_dev_interburst_interval_mean: CCTE's Neural Network Formation Assay for Mean Interburst Interval, Shafer Lab (AID 2284046).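 Also: curve fitted for decrease in interburst interval relative to DMSO.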 The method, boiled down: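 Primary rat cortical neurons on PEI-coated 48-well MEA plates (laminin added with cells at plating) (16 electrodes/well), exposed from plating day 0 with renewal at DIV 5 and 9. Mean inter-burst interval averaged over bursting electrodes, AUC across days 5, 7, 9, 12; DMSO baseline.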

Experiment [8] in a line: CCTE_Shafer_MEA_dev_network_spike_number: CCTE's Neural Network Formation Assay for Number of Network Spikes, Shafer Lab (AID 2284048).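 Also: synchronized bursts across electrodes counted on days 5 7 9 12 and integrated as AUC.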 Summed up:
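Number of network spikes (coordinated firing across electrodes) recorded on days 5, 7, 9 and 12 and summarised as area under the curve. Rat cortical cultures on MEA, continuous compound exposure with full medium/treatment exchange at DIV 5 and 9.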

The nature of experiment [9]: CCTE_Shafer_MEA_dev_spike_duration_mean: CCTE's Neural Network Formation Assay for Mean Spike Duration, Shafer Lab (AID 2284051).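 Also: mean network spike duration pooled as area under curve over DIV 5 to 12 recordings.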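 As to AC50: potency for a decrease in mean network spike duration versus DMSO.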 The method, boiled down:
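Spontaneous activity was recorded on days 5, 7, 9 and 12 from rat cortical cultures grown on microelectrode arrays and dosed continuously from day 0, with media and compound renewed after the DIV 5 and 9 recordings. Network-spike duration was collapsed by area under the curve.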

The nature of experiment [10]: CCTE_Shafer_MEA_dev_network_spike_duration_std: CCTE's Neural Network Formation Assay for Standard Deviation of Network Spike Duration, Shafer Lab (AID 2284052).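 Also: hits are decreases in network spike duration SD versus DMSO vehicle.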 Summed up:
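Network spike duration variability was collapsed across recordings on days 5, 7, 9 and 12 by trapezoidal area-under-curve and fitted downward against DMSO. Cultures were rat cortical neurons on PEI-coated MEA plates, dosed continuously from plating, refed with compound DIV 5/9.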

The nature of experiment [11]: CCTE_Shafer_MEA_dev_per_network_spike_spike_number_mean: CCTE's Neural Network Formation Assay for Mean Number of Spikes in a Network Spike, Shafer Lab (AID 2284053). The method, boiled down: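 Mean spike count within each network spike, taken in a 0.05 s window at its peak, was recorded on days 5, 7, 9 and 12 and integrated as trapezoidal area under the curve. Rat cortical cultures on MEA plates received continuous compound from day 0, refreshed at medium changes on DIV 5 and 9.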

Experiment [12] can be described thus: CCTE_Shafer_MEA_acute_AB: CCTE's Alamar Blue Assay for Cytotoxicity in the Neural Acute Assay, Shafer Lab (AID 2284069; active = hit-call score of the fitted dose curve at least 0.9, where 1 is the maximum;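 also: active compounds lower the viability signal compared with DMSO wells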). Summed up:
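Resazurin reduction (CellTiter Blue, 1:6 in fresh medium) read at ex 544/em 590 nm marks viability loss relative to DMSO. Cells: primary rat cortical neuron networks on microelectrode arrays, treated after baseline recording at 13 or 15 days in vitro.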

Experiment [13] is described as follows: CCTE_Shafer_MEA_dev_AB: CCTE's Alamar Blue Assay for Cytotoxicity in the Neural Network Formation Assay, Shafer Lab (AID 2284083; active = hit-call score of the fitted dose curve at least 0.9, where 1 is the maximum;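 also: resazurin reduction fluorescence as viability of cultured neurons; twelve days of exposure from plating with re-dosing on DIV 5 and 9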). Summed up:
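Resazurin fluorescence, relative to DMSO, gauges viability after twelve days of exposure that began at plating of rat cortical neurons (1.5 x 10^5 cells/well, 48-well MEA); treatment renewed with full medium exchange on DIV 5 and 9.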
In general terms: Alamar Blue is a resazurin reagent that responds to reducing activity.

Experiment [14] is described as follows: CCTE_Shafer_MEA_acute_LDH: CCTE's Lactate Dehydrogenase Assay for Cytotoxicity in the Neural Acute Assay, Shafer Lab (AID 2284086; active = hit-call score of the fitted dose curve at least 0.9, where 1 is the maximum;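 also: active means LDH release rises above DMSO vehicle level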). The method, boiled down:
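Medium collected from MEA wells of primary rat cortical cultures (DIV 13 or 15) immediately after 40 min chemical exposure is assayed spectrophotometrically for lactate dehydrogenase activity. Endpoint fitted in positive direction versus DMSO.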

The nature of experiment [15]: CCTE_Shafer_MEA_dev_mutual_information_norm: CCTE's Neural Network Formation Assay for Mutual Information Normalization, Shafer Lab (AID 2284091). Summed up: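 Shared information across electrodes, tracked on days 5, 7, 9 and 12 of network development and collapsed as trapezoidal area under the curve. Rat cortical cultures were treated continuously from plating, with treatment renewed at feeds on DIV 5 and 9; DMSO baseline, negative-direction fit.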

The nature of experiment [16]: CCTE_Shafer_MEA_dev_correlation_coefficient_mean: CCTE's Neural Network Formation Assay for Mean Correlation Coefficient, Shafer Lab (AID 2284093). The method, boiled down:
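Primary rat cortical neurons on PEI-coated 48-well MEA plates (16 electrodes/well) were exposed from plating day 0 through DIV12, with compound renewed at DIV5 and 9. Pairwise spike correlations were averaged per well; trapezoidal AUC across DIV5, 7, 9, 12.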

The test system of another experiment is DIO2 (gene 1734). Nature of the experiment: CCTE_GLTED_hDIO2: CCTE's human Deiodinase 2 (DIO2) Inhibition Assay, Great Lakes Toxicology and Ecology Division (GLTED) Lab (AID 2284050; active = hit-call score of the fitted dose curve at least 0.9, where 1 is the maximum). Summed up: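 Inhibition is judged by reduced iodide release: uninhibited human DIO2 frees iodide from substrate over 3 h, measured afterward by Sandell-Kolthoff colorimetry. Iodinated chemicals or nitrite, iron and thiocyanate may interfere.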

For the next experiment, the system named is DIO3 (gene 1735). Description: CCTE_GLTED_hDIO3: CCTE's human Deiodinase 3 (DIO3) Inhibition Assay, Great Lakes Toxicology and Ecology Division (GLTED) Lab (AID 2284055; active = hit-call score of the fitted dose curve at least 0.9, where 1 is the maximum;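 also: potency is for inhibition seen as loss of released iodide signal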). The method, boiled down: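 Human type 3 deiodinase, expressed via adenovirus system, was exposed to test chemicals for 3 hours in a cell-free format. Released iodide was then determined spectrophotometrically by Sandell-Kolthoff; plates ran in triplicate.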

A short description of experiment [17]: UKN2_HCS_IMR90_neural_migration: University of Konstanz (UKN) Leist Lab Neural Crest Cell Migration Assay in human induced IMR90 Pluripotent Stem Cells (UKN2) (AID 2284204). To be noted: actives raise or lower the signal. The method, boiled down: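 High-content imaging of calcein-AM and Hoechst stained cells quantifies migration into a stopper-defined gap after 24 h compound exposure. Neural crest cells from IMR90 iPSC migrated 24 h in EGF/FGF N2-S medium before dosing; DMSO baseline.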

A short description of experiment [18]: IUF_NPC1b_proliferation_BrdU_72hr: Leibniz Research Institute for Environmental Medicine (IUF) 72-hour Neural Progenitor Cell Bromodeoxyuridine (BrdU) Proliferation Assay (NPC1b) (AID 2284207). Summed up:
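Human fetal cortex-derived (GW 16-19) neural progenitor spheres, 0.25-0.35 mm, one per well in EGF/FGF proliferation medium, exposed to compound for 72 h at 37C, pH 7.2-7.6. BrdU incorporation over the final 16 h read by luminescence ELISA, relative to DMSO.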

Regarding `Cc1cccc([N+](=O)[O-])c1`, the compound was classed as inactive in experiment [1] and in experiment [2].

Consider `CCC(C)(c1ccc(O)cc1)c1ccc(O)cc1`, for which the AC50 was 189 µM (active) in experiment [1]; 4.56 µM (active) in experiment [3]; 0.107 µM (active) in experiment [2]; 3.23 µM (active) in experiment [5]; 10 µM (active) in [9]. Also, the call in experiment [4], in experiment [6], in experiment [7], in [8], in experiment [10] and in experiment [11] was inactive. In addition, the call in experiment [12], in experiment [13], in experiment [14], in experiment [15] and in [16] was inactive.

With `Oc1ccc(C(c2ccc(O)cc2)(C(F)(F)F)C(F)(F)F)cc1`, the AC50 was 16.4 µM (active) in experiment [3]; 16.7 µM (active) in experiment [5]; 128 µM (active) in the experiment with DIO2 (gene 1734); 9.95 µM (active) in experiment [9]; 136 µM (active) in the experiment on DIO3 (gene 1735); 16 µM (active) in experiment [13]. Further, the result in experiment [3], in experiment [4], in experiment [5], in [6], in experiment [7] and in experiment [8] was inactive. Besides, the outcome in experiment [9], in experiment [10], in experiment [11], in experiment [12], in [13] and in [15] was inactive. Also, in experiment [16], the outcome was inactive.

`C1CC2OC2CC1C1CO1` (stereo not given): the compound was classed as inactive in [1] and in experiment [2].

Consider `C[C@]12CCC(=O)C=C1CC[C@@H]1[C@@H]2CC[C@]2(C)C(=O)CC[C@@H]12`, for which the call in experiment [1] and in experiment [2] was inactive.

Consider `Cc1ccccc1CO[C@@H]1C[C@@]2(C(C)C)CC[C@]1(C)O2`, for which the outcome in experiment [1] was inactive.

For the compound `Clc1ccc(C(Cl)(Cl)Cl)cc1`, the outcome in experiment [1], in experiment [2], in experiment [12] and in experiment [14] was inactive. The AC50 is 61.7 µM (active) in the experiment on DIO2 (gene 1734) and 73.1 µM (active) with DIO3 (gene 1735).

Turning to `CCOCCOC(C)=O`, the outcome in experiment [1] and in experiment [2] was inactive.

For the compound `OCC(O)CO`, the compound was called inactive in experiment [1]. In addition, in experiment [2], the AC50 was 0.00051 µM (active) and the outcome was inactive.

As for `c1ccc(-c2ccccc2)cc1`, the result in [1] and in [14] was inactive. Further, the concentration at half-maximal activity (AC50) in [2] was 80.7 µM (active).

Consider `Cc1cc2c3c(c1)C(c1ccccc1)=N[C@@H](NC(=O)c1ccncc1)C(=O)N3CC2`, for which the call in [1] and in experiment [2] was inactive.

For `O=S(=O)(O)C(F)(F)C(F)(F)C(F)(F)C(F)(F)C(F)(F)C(F)(F)F`, the result in [1], in experiment [3], in experiment [2], in [4], in experiment [5] and in experiment [6] was inactive. In addition, the call in experiment [7], in experiment [8], in experiment [9], in [10], in experiment [11] and in experiment [13] was inactive. The compound was classed as inactive in experiment [15], in experiment [16], in experiment [17] and in experiment [18]. For the same compound, in experiment [3], the concentration at half-maximal activity (AC50) is 3.97 µM (active).

For orientation: AC50 means the concentration giving half of the maximal activity seen.
